In the library only some 27% were active in any assay of this set; here they are far more common.
PTK2B oligo ant: Pyk2 (human) oligomerization antagonism; AID 1347419; Q14289; Q293 cells, Pyk2 FERM NanoBiT luminescence; hits give low values; z-score (the deposit names both 25 µM and 10 µM); 0.83% of 99,000 active;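 active means Z-score of -3 or lower, scaled per plate to the spread of control and sample wells; inactive means z-score above -3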;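 further: negative z-score means lost luminescence so less FERM oligomerization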
Cav32 inh: human Cav3.2 channel inhibition, primary screen | O95180 | Cav3.2-expressing cells, Fluo-4 calcium fluorescence FDSS; hits give low values | B-score at 10 µM | 4% of 100,000 active | AID 449739;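 active means single-dose well whose peak fluorescence ratio is a statistical outlier from its plate by either plate-standardised score or position-corrected B-score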
CYP2C9 inh: human CYP2C9 inhibition | P11712 | CYP2C9 Supersomes, luciferin-H conversion, luminescence | inhibition, % at 5 µM | AID 777 | 20% of 96,000 active;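 active means blocking of liver enzyme CYP2C9 beyond about 50% at 5 µM, limit read from the data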
Target sequence (P11712 whole entry, looked up): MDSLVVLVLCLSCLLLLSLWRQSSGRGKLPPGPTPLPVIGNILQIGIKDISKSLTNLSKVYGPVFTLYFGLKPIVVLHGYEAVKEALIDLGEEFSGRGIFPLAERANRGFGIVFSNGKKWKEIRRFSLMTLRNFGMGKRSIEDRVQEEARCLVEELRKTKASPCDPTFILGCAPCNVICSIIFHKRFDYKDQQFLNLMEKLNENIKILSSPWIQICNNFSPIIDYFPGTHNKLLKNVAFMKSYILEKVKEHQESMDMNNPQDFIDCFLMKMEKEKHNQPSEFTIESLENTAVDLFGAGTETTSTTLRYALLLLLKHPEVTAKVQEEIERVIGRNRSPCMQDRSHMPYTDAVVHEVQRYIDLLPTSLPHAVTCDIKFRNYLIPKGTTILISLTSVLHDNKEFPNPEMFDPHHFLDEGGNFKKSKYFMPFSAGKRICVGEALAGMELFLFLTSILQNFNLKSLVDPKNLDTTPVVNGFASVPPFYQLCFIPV
CYP2C19 activ: cytochrome P450 2C19 (human) activation; recombinant CYP2C19, luciferin-H EGE luminescence; hits give high values; 0 = fully inhibited enzyme, 1 = untreated enzyme; AID 1025; activation factor at 5 µM; 96,000 tested, under 10 active; P33261;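 active means activation factor of at least 2 at 5 µM in the primary screen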
CYP2C9 activ: increases human cytochrome P450 2C9 activity; recombinant CYP2C9, luciferin-H conversion, luminescence; hits give high values; factor 1 = untreated enzyme, 0 = blocked; activation factor at 5 µM; 1.4% of 96,000 active; AID 1024;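 active means activation factor of 2 or more for CYP2C9 at a 5 µM dose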
CYP2C19 inh: inhibitors of human CYP2C19; 21% of 96,000 active; P33261; AID 778; inhibition, % at 5 µM; CYP2C19 Supersomes, luciferin-H EGE luminescence, 30 min;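 active means CYP2C19 inhibition above a set limit at 5 µM in the primary screen, cut at about 50% in these data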
Hits are given with their value; n = inactive; x = not tested or not shown.

SMILES	PTK2B oligo ant	Cav32 inh	CYP2C9 inh	CYP2C19 activ	CYP2C9 activ	CYP2C19 inh
N#Cc1c(NC(NC(=O)c2ccco2)C(=O)c2ccccc2)sc2c1CCCC2 (centres undefined)	n	n	76	n	n	n
CCn1c(COc2ccc(=O)n(-c3ccccc3)n2)nnc1SCc1ccc(C)cc1	n	n	n	n	n	n
CN(C)CCCOc1nc2c(c(=O)n(C)c(=O)n2C)n1C	n	n	x	x	x	x
CCCCC1(Cc2ccc([N+](=O)[O-])cc2)C(=O)N(c2ccccc2)N(c2ccccc2)C1=O	n	-4.8	x	x	x	x
CCc1nc(NCc2ccccn2)c2oc3ccccc3c2n1	-3.02	n	x	x	x	x
COc1ccc(S(=O)(=O)n2nc(C)cc2C)c(C)c1C	n	n	n	n	2.4	n
N#CCSc1nnc(Cc2ccc3c(c2)OCO3)o1	n	n	n	n	n	n
O=C1c2oc3ccc(F)cc3c(=O)c2C(c2ccccc2)N1CC1CCCO1 (centres undefined)	n	n	62	n	n	n
COc1cc2c(cc1NC(=S)Nc1cccc3ccccc13)oc1ccccc12	n	n	n	n	n	n
O=C(c1ccc(C#CC2(O)CCCCC2)cc1)N1CCN(Cc2ccccc2)CC1	n	-6.14	n	n	n	n
CCOc1ccc(OCC)c(NC(=O)C2CCCN(S(=O)(=O)c3cnc[nH]3)C2)c1 (centres undefined)	x	n	79.2	n	n	n
CCCOc1ccc2ccccc2c1/C=N/n1cnnc1	n	n	56.6	n	n	60.0
COc1cc(C)nc(NS(=O)(=O)c2ccc(C)cc2)n1	n	n	n	n	n	n
Fc1ccc(NC(=S)N2N=CCC2c2ccccc2)cc1 (centres undefined)	n	n	n	n	n	64
Cc1cccc(NC(=O)CCSc2nncn2C)c1	n	n	x	x	x	x
Cc1cc(C(F)(F)F)nn1CCCNC(=O)c1cnccn1	n	n	n	n	n	50.2
Nc1nc(CN2CCN(c3ccccn3)CC2)nc(Nc2ccc(Cl)cc2)n1	n	n	68.5	n	n	n
Cc1cc(C(=O)Nc2c(C)n(C)n(-c3ccccc3)c2=O)c2ccccc2n1	n	n	n	n	n	n
O=C(CCS(=O)(=O)c1ccc(Cl)cc1)OCC(=O)N1CCCCC1	n	n	n	n	n	n
CC1(C)CC(=O)C2=C(C1)NC(SCC(=O)Nc1ccccc1)=C(C#N)C2c1ccco1 (centres undefined)	n	n	95	n	n	96
CC(C)(C)NS(=O)(=O)c1ccc(CCC(=O)O)cc1	n	n	n	n	n	n
COCC(C)n1c(C)cc(C(=O)COC(=O)c2ccc(N3CCCC3=O)cc2)c1C (centres undefined)	n	n	n	n	n	n
CCOC(=O)c1ccc(NC(=O)CN(Cc2ccc(Cl)cc2)S(C)(=O)=O)cc1	n	n	83.4	n	n	93.5
C/C(N)=C(/C#N)C(=O)CSc1n[nH]c(-c2ccccc2Br)n1	n	n	n	n	n	97
Nc1nc(NCc2ccccc2)nc(Nc2ccc(F)cc2)c1[N+](=O)[O-]	n	n	n	n	n	n
SMILES	PTK2B oligo ant	Cav32 inh	CYP2C9 inh	CYP2C19 activ	CYP2C9 activ	CYP2C19 inh
O=C(NCc1ccco1)c1cc2sccc2n1Cc1ccccc1	n	-5.6	x	x	x	x
CS(=O)(=O)N1CCC(C(=O)N2CCc3ccccc3C2)CC1	n	n	n	n	n	95
O=[N+]([O-])c1ccc(N2CCN(CCO)CC2)cc1Sc1nc2ccccc2[nH]1	x	x	55.6	n	n	n
Cc1cccc(C2Nc3ccccc3C(=O)N2c2ccccc2)n1 (centres undefined)	n	n	69.5	n	n	70.8
CC1=C(C(=O)Nc2cc(C)ccn2)C(c2ccc(C)cc2)C2=C(CCCC2=O)N1 (centres undefined)	n	n	n	n	n	n
CCCCCCCC1CC(CSc2ncn[nH]2)OC1=O (centres undefined)	n	n	x	x	x	x
COc1ccc(OC)c(NC(=O)Cn2c(=O)n(CC(=O)NCc3ccco3)c(=O)c3ccccc32)c1	n	n	n	n	n	n
Cc1ccc(NC(=O)c2ocnc2C)cc1Cl	n	n	n	n	n	n
CCCCNc1c2c(nc3c(-c4ccccc4)c(C)nn13)CCC2	n	n	n	n	n	n
COC(=O)c1c(NC(=O)C2CC=CCC2C(=O)O)sc(C)c1C (centres undefined)	n	n	71	n	n	n
C/C(N)=C(/C#N)C(=O)CSc1nnc(-c2ccc3c(c2)OCO3)o1	n	n	n	n	n	n
Cc1ccc(-n2nnnc2Sc2nc([N+](=O)[O-])nn2C)cc1C	n	n	x	x	x	x
CCc1nnc(NC(=O)Cn2c(=O)oc3ccccc32)s1	n	n	73	n	n	64
COc1ccc2c(c1)CC(C1(O)C(=O)N(C)c3ccccc31)C2=O (centres undefined)	n	n	n	n	n	77.4
Cc1noc(NS(=O)(=O)c2ccc(NC(=O)CSc3nnc(-c4ccccc4)n3C3CCCCC3)cc2)c1C	n	n	n	n	n	n
CC[C@H](C)[C@@H]1NC(=O)c2cc([N+](=O)[O-])cc(I)c2SC[C@@H](C(N)=O)NC(=O)[C@H](CCCCN)NC1=O	x	n	x	x	x	x
CCn1c(SCC(=O)NCCc2ccc(OC)c(OC)c2)nc2c1c(=O)n(C)c(=O)n2C	n	n	n	n	n	n
COCCn1c(SCC(=O)Nc2ccc(S(N)(=O)=O)cc2)nc2ccccc21	n	n	68.1	n	n	n
COc1ccc(CCNC(=O)CSc2nc(O)c(C(C)C)c(=O)[nH]2)cc1OC	n	n	x	x	x	x
CCC(C)C(=O)Nc1nc(C)c(-c2csc(Nc3cc(OC)ccc3OC)n2)s1 (centres undefined)	x	n	74.7	n	n	n
Cc1nc2c(C(=O)NCc3ccccc3)c[nH]n2c(=O)c1Cl	n	n	53	n	n	n
Cc1ccccc1NC(=O)c1cccc(S(=O)(=O)Oc2ccc([N+](=O)[O-])cc2)c1	n	n	n	n	n	80
O=c1[nH]c(Cn2nnc(-c3ccccc3)n2)nc2scc(-c3ccccc3)c12	n	n	82	n	n	n
COC(=O)c1ccc(NC(=O)C(=O)N2CCCC2)cc1	n	n	n	n	n	n
COc1ccc(Cn2c(SCc3ccc(C)cc3)nc3cc(OC)c(OC)cc3c2=N)cc1Cl	n	n	69.0	n	n	n
SMILES	PTK2B oligo ant	Cav32 inh	CYP2C9 inh	CYP2C19 activ	CYP2C9 activ	CYP2C19 inh
CNc1nc(N2CCc3ccccc32)ncc1F	n	n	n	n	n	81.6
Cn1c(=O)[nH]c(=O)c2[nH]c(N(Cc3ccccc3)Cc3ccccc3)nc21	-3.22	n	55.6	n	n	n
COc1ccc(OCC(=O)N2CCN(C(=O)COc3ccc(Br)cc3)CC2)cc1	n	n	n	n	n	64
Cc1sc(NC(=O)CSc2nnc(C(C)C)n2C)c(C#N)c1C	n	n	x	x	x	x
O=C(C1CCCO1)N1CCN(c2ccc(F)cc2)CC1 (centres undefined)	n	n	x	x	x	x
CCOC(=O)c1c(NC(C)=O)sc2c1CCCNC2=O	n	n	n	n	n	n
